Screening data from PubChem.
Most compounds without a hit are left out; they make up all but 6.8% or so of the library.
Spn MK inh = inhibitors of Streptococcus pneumoniae mevalonate kinase. purified MK, PK/LDH-coupled NADH absorbance 340 nm. inhibition, % at 10 µM. 65,000 compounds, 0.48% hits. AID 555;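 active means ranked among the strongest by inhibition in the single 10 µM screen, a fixed top-ranked set picked for dose follow-up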
Abs 340nm = absorbance at 340 nm; compound absorbance at 340 nm, fold over control; fold change at 10 µM; 65,000 tested, under 10 active;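 active means at 10 µM dose, initial 340 nm absorbance at least 2 fold that of control wells; inactive means change under 2 fold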;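 further: initial absorbance extrapolated from kinetic A340 decline of NADH oxidation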
Fluor 339 460 = intrinsic fluorescence of library compounds, ex339/em460 – biochemical, MLSMR library, data from DPM-DC assay, artefact control, profiling panel | compound autofluorescence, ex339/em460 nm, NADH buffer; stronger effect = higher value; 1 = no-compound wells, NADH background | fluorescence fold increase at 10 µM | 65,000 compounds, 5.5% hits;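 active means at 10 µM, mean starting fluorescence two-fold or more over control wells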;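 further: signal is the first read of a kinetic run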
Spn DPM-DC inh = S. pneumoniae DPM-DC inhibition; calls only at 10 µM; purified DPM-DC, PK/LDH coupled NADH fluorescence; 65,000 compounds, 0.49% hits;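 active means the 320 compounds with the highest percent inhibition in the single-dose primary screen, excluding strongly autofluorescent ones, cut at about 32% in these data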;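 further: kinetic rate of NADH fluorescence loss reporting ADP formed by the decarboxylase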
NADH enzymes = blocks coupling enzymes of NAD/NADH assays; 65,000 compounds, 0.02% hits; coupled PK/LDH NADH assays, four targets; IC50, µM (top dose mostly 10 µM);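 active means single-dose screening hits from any of four coupled enzyme assays that gave an IC50 when retested across doses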;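 further: the DPM-DC format reads NADH fluorescence rather than 340 nm absorbance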
PMK inhibit = inhibitors of Streptococcus pneumoniae phosphomevalonate kinase | inhibition, % at 10 µM | 65,000 compounds, 0.49% hits | purified PMK, PK/LDH-coupled NADH absorbance 340 nm;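 active means top-ranked compounds by inhibition in the single 10 µM screen, taking a fixed number of the strongest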
Hits are given with their value; – = inactive; · = no result given; + = active, no number.

SMILES	Spn MK inh	Abs 340nm	Fluor 339 460	Spn DPM-DC inh	NADH enzymes	PMK inhibit
CCC(NC(=O)NCCCn1ccnc1)(C(F)(F)F)C(F)(F)F	–	–	–	–	–	–
Cc1nc(N2CCc3ccccc32)[nH]c(=O)c1CCC(C)C	–	–	–	–	–	–
CCc1c(C)sc(NC(=O)c2cccs2)c1C(=O)OC(C)C	–	–	2.1	·	–	–
CC1=C(C(=O)OCC(C)C)C(c2cc3c(cc2Br)OCO3)NC(=O)N1C (centres undefined)	–	–	–	–	–	–
CC(C(=O)NCC1CCCO1)N(C(=O)c1snc(C(N)=O)c1N)c1ccccc1 (centres undefined)	–	–	3.1	–	–	–
CCN(CC)S(=O)(=O)c1ccc(NC2c3ccccc3C(=O)N2Cc2ccc3c(c2)OCO3)cc1 (centres undefined)	–	–	–	–	–	–
O=C(NCc1ccco1)c1cccn2c(=O)c3sccc3nc12	–	–	2.5	·	–	–
Cc1ccc(NC(=O)c2oc3ccccc3c2NC(=O)c2ccc3c(c2)OCO3)cc1	–	–	2.03	–	–	–
CC(/C=N/n1cnnc1)=C\c1ccco1	–	–	–	+	3441µM	–
Cn1nc(-c2ccc(Cl)cc2)c2cc(C(=O)NCCCN3CCOCC3)sc21	–	–	2.1	·	–	–
Nn1cc(-c2ccccc2)nc1SCC(=O)NCCN1C(=O)CSC1=O	–	–	–	–	–	–
CCc1ccccc1OCc1nnc(N)s1	–	–	–	–	–	–
CC(C)C(OC(=O)CN1C(=O)COc2ccccc21)C(=O)NC1CCCC1 (centres undefined)	–	–	–	+	–	–
CCCCOc1ncnc2c1[nH]c1ccccc12	–	–	2.3	–	–	–
COc1ccc(CN2C(=O)c3cccnc3C2Nc2cc(Cl)c(OC)cc2OC)cc1 (centres undefined)	57.0	–	–	–	–	–
COc1ccc2c(c1)c(=O)oc1cc(OCC(=O)N3CCC(C)CC3)ccc12	–	–	3.5	·	–	–
N#Cc1c(N)nc2c(c1-c1ccncc1)CCCC2	–	–	3.2	–	–	–
CC1CCN(c2nc(-c3ccco3)c3c(c2C#N)CC(C)(C)OC3)CC1	–	–	2.1	·	–	–
Cn1c(Cc2ccccc2)nnc1SCC(=O)Nc1ccccc1N1CCOCC1	–	–	–	–	–	–
c1ccc(CCNc2ncnc3nc[nH]c23)cc1	–	–	–	–	–	–
CCOc1ccc(C2C=C(c3ccc(C)cc3)Nc3nnnn32)cc1 (centres undefined)	–	–	–	–	–	–
O=c1c2ccccc2nc2n1CC/C2=C/N1CCN(c2cccc(C(F)(F)F)c2)CC1	–	–	–	–	–	–
Cc1c(Cc2ccccc2)c(=O)oc2c(CN(C)C)c(O)c(Cl)cc12	–	–	3.8	·	–	–
Nc1n[nH]c(S(=O)(=O)CCCc2ccccc2)n1	–	–	–	–	–	–
O=C(CSc1nnc(-c2ccco2)o1)N1c2ccccc2CCc2ccccc21	–	–	–	–	–	–
SMILES	Spn MK inh	Abs 340nm	Fluor 339 460	Spn DPM-DC inh	NADH enzymes	PMK inhibit
CCN(c1ccccc1)S(=O)(=O)c1cnc[nH]1	–	–	–	–	–	–
O=C(NCC(c1cccs1)N1CCOCC1)c1ccc(Cl)s1 (centres undefined)	–	–	–	–	–	–
CCc1nc(N2CCN(C(=O)c3ccccc3)CC2)c(C#N)c2c1COC(C)(C)C2	–	–	2.3	·	–	–
O=C(Nc1ccc2c(c1)OCO2)C1CCN(S(=O)(=O)c2cccc3cccnc23)CC1	–	–	–	–	–	–
Cc1cccn2c(=O)c3cc(C#N)c(=NC(=O)c4ccncc4)n(Cc4ccco4)c3nc12	–	–	2.7	·	–	–
Cc1cccc(-n2c(SCC(=O)NCc3ccco3)nnc2-c2ccco2)c1	–	–	–	–	–	–
O=S(=O)(Cc1ccccc1)N1CCC(c2nc(-c3cccs3)no2)CC1	–	–	3.1	–	–	–
COC(=O)Cn1c(=NC(=O)CSC(C)=O)sc2ccccc21	–	–	–	+	–	–
CC(NC(=O)Nc1ccc(F)cc1F)c1ccncc1 (centres undefined)	–	–	–	–	–	–
Cc1ccc2cc3cc(C(=O)NCCCN4CCc5ccccc5C4)oc3nc2c1	–	–	5.1	·	–	–
CC(=O)N1CCc2cc(C(=O)CN3CCCCC3)ccc21	–	–	–	–	–	–
Cc1cc2n(n1)C(c1ccc(O)cc1)Nc1ccccc1-2 (centres undefined)	–	–	2.9	–	–	–
O=C1N2c3ccccc3CCc3cccc(c32)C1(O)C(F)(F)F (centres undefined)	–	–	–	–	–	–
CCSc1nnc(NC(=O)CSc2nc3c(c(=O)n2-c2ccccc2OC)SCC3)s1	–	–	–	–	–	–
Cc1ccc(-n2sc3ccccc3c2=O)cc1S(=O)(=O)N1CCCCC1	100	–	–	+	–	–
COc1cccc(C2/C(=C(/O)c3ccncc3)C(=O)C(=O)N2CCCN2CCOCC2)c1OC (centres undefined)	–	–	–	–	–	–
CCc1c(C)nc(N)n2c(SCC(=O)N3CCN(c4ccccc4OC)CC3)nnc12	–	–	–	–	–	–
CCOC(=O)c1ccccc1NC(=O)c1cccs1	–	–	–	–	–	–
COc1ccc(-c2nnc(NC(=O)C(C)C)s2)c(OC)c1	–	–	2.1	·	–	–
Cc1cnc(-c2nnc(N(C)C(=O)C3CCCO3)s2)cn1 (centres undefined)	–	–	2.3	–	–	–
O=C(C1CCCN1S(=O)(=O)c1ccc(Cl)c(Cl)c1)N1CCCCC1 (centres undefined)	–	–	–	–	–	–
CC(C)NC(=O)C1(O)c2ccccc2NC(=O)N1c1ccc(Cl)c(Cl)c1 (centres undefined)	–	–	–	–	–	–
COc1ccc(CN2C(=O)c3ccccc3C2C(=O)NC2CCCC2)c(OC)c1 (centres undefined)	–	–	–	–	–	25
CC(C)OCCCn1c(=NC(=O)c2ccncc2)c(C#N)cc2c(=O)n3ccccc3nc21	–	–	3.6	·	–	–
CC12CCC(=O)N1C(C(=O)O)Cc1c2[nH]c2ccccc12 (centres undefined)	–	–	–	–	–	–
SMILES	Spn MK inh	Abs 340nm	Fluor 339 460	Spn DPM-DC inh	NADH enzymes	PMK inhibit
O=c1c2ccccc2sn1-c1ccc(S(=O)(=O)N2CCCCC2)cc1	–	–	–	+	–	–
CS(=O)(=O)N1CCCC(C(=O)NCCc2ccccc2)C1 (centres undefined)	–	–	–	–	–	–
CCN1CCN(C(=O)c2cc3cc4cc(OC)ccc4nc3s2)CC1	–	–	2.77	–	–	–
Cc1cc(=O)oc2c(CN3CCCCC3)c(O)c(Cl)cc12	–	–	2.4	·	–	–
O=C(Nc1nc2ccccc2[nH]1)c1ccc(F)cc1	–	–	–	–	–	–
COc1ccc(C(=O)Nn2cc3c(c2-c2ccccc2)c(=O)n(C)c(=O)n3C)cc1	–	–	–	–	–	–
CCN1C(=O)/C(=C2/Sc3ccc(OC)cc3N2C)SC1=Nc1ccc(C(C)=O)cc1	–	–	–	–	–	25
